# Screening results: PubChem BioAssay, Broad Institute
# An excerpt weighted towards active compounds, which were near 3.1% of everything screened.
# INS-1E GSIS act: GLuc luminescence reporter in INS-1E cells, primary screen for activators of glucose-dependent secretion of insulin; INS-1E GLuc reporter insulin secretion, 2-3 h; activation, % at 16.6 µM; AID 743287; 0.61% of 370,000 active;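 active = lowest replicate activation of at least 40%, so every replicate reaches that level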;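 note: 0% = median of neutral control wells and 100% = median of IBMX positive control wells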
# dFosB activator: activators of mouse delta FosB homodimer; purified delta FosB, TAMRA-CDK5 oligo fluorescence polarization; percent of positive-control signal above neutral wells; activation, % at 25 µM; 0.99% of 340,000 active; AID 493131;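 active = mean activation above about 17%, with every replicate also reaching it, limit read from the data, passing the limit was not always enough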
# Target sequence (P13346 whole entry, looked up): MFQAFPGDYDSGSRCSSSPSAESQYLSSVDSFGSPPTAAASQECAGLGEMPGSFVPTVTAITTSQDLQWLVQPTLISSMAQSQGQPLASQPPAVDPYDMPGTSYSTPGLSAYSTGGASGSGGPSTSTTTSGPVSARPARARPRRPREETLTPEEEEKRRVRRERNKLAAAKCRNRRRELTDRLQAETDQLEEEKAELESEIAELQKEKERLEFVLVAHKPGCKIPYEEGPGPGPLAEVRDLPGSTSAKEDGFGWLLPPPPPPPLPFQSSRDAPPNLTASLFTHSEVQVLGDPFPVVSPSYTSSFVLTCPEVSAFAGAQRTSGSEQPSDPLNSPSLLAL
# RAD54 branch: inhibitors of human RAD54 branch migration. inhibition, % at 10.4 µM. RAD54 Holliday junction branch migration, FAM/BHQ fluorescence. Q92698. 0.14% of 360,000 active. AID 602329;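 active = mean normalized replicate activity at least 40 and at least half of replicates scoring 40 or more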;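 note: 0% = median of neutral control wells and 100% = median of positive control wells; inhibitors cause a drop in the FAM fluorescence signal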
# MLL AF4-AF9 inh: inhibitors of human MLL-AF4/AF9 interaction | AlphaScreen, biotin-AF4 peptide binding to FLAG-AF9 | 0.47% of 350,000 active | AID 651704 | P42568 | inhibition, % at 10 µM;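 active = every replicate reaching a set inhibition limit, whatever the replicate mean, cut at about 25% in these data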;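 note: 0% = plate neutral control median and 100% = total signal loss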
# RAD52 inh: RAD52 (human) annealing inhibition. inhibition, % at 18.7 µM. 0.46% of 360,000 active. P43351. recombinant RAD52 DNA annealing, FRET fluorescence. AID 651710;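 active = every replicate showing at least 50% inhibition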
# DENV2 CPE rescue: protects cells from dengue virus 2 cytopathic effect. DENV2-infected cells, cytopathic effect rescue, plate reader. CPE inhibition, % at 9.99 µM. 1.7% of 350,000 active. AID 651640; in the data active = CPE inhibition above about 20%, passing the limit was not always enough; tested in BHK-21 cells;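 note: 0% = median of neutral control wells and 100% = median of positive control wells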
# The depositor's hits bear a star; u = inconclusive; x = not tested or not shown.
SMILES,INS-1E GSIS act,dFosB activator,RAD54 branch,MLL AF4-AF9 inh,RAD52 inh,DENV2 CPE rescue
COc1ccc(CN(C)C(=O)COC(=O)c2ccc3c(c2)OCO3)cc1OC,63.5*,-10.1,x,x,x,x
COc1ccc2c3c(n(C)c2c1)[C@H](CO)N(C(=O)c1cccc(F)c1)CC31CN(C(=O)c2cccc(F)c2)C1,-21.7,x,x,0.8,5.1,46.4*
C/C(C=O)=C/c1ccccc1,-0.2,7.3,0.7,x,-16.3,90.6*
CC(C)C#Cc1cnc2c(c1)C(=O)N([C@@H](C)CO)C[C@@H](C)[C@@H](CN(C)C(=O)Nc1ccc(F)cc1)O2,-23.3,x,-10.4,5.2,11.0,9.5
COCCNC(=O)C[C@H]1C[C@H]2c3cc(NC(=O)NC4CCCCC4)ccc3O[C@H]2[C@@H](CO)O1,5.0,x,-1.6,-1.5,3.3,8.4
C[C@@H]1CN([C@H](C)CO)C(=O)c2cccc(NS(=O)(=O)c3ccc(F)cc3)c2O[C@@H]1CN(C)Cc1ccccc1,2.9,x,6.1,-1.7,8.4,-4.8
Cc1nc2nc(C)n(CCN3CCOCC3)c(=O)c2c(-c2cccc([N+](=O)[O-])c2)c1C(=O)CCCCCCCCCCN1CCC(c2ccccc2)(c2ccccc2)CC1,-15.3,36.9*,x,15.2,96.8*,-0.3
O=C1[C@@H](Oc2ccccc2)[C@@H](c2ccncc2)N1c1ccccc1,38.3,-3.6,-2.8,-2.8,-15.7,47.3*
N#C/C(=C/c1ccc(-c2ccc(S(N)(=O)=O)cc2)o1)C(=O)Nc1ccccc1,116.3*,u,-8.7,x,x,x
Cc1noc(C)c1S(=O)(=O)Nc1ccc2c(c1)C(=O)N([C@H](C)CO)C[C@H](C)[C@@H](CN(C)Cc1ccccc1)O2,6.5,x,-2.0,1.3,4.6,2.0
COc1ccc(CNC(=O)C[C@@H]2C=C[C@@H](NC(=O)c3ccc4c(c3)OCO4)[C@H](CO)O2)cc1,9.3,x,6.4,-3.6,4.3,43.5*
COc1ccc2c3c([nH]c2c1)[C@H](CO)N(Cc1ccccc1Cl)CC31CCN(C(C)=O)CC1,2.4,x,x,-1.4,x,22.5*
Cc1ccc(Cn2c(C(C)Nc3nc(-c4ccc(Cl)c([N+](=O)[O-])c4)cs3)nc3cc(C(F)(F)F)ccc32)cc1 (stereo unspecified),x,-4.5,4.4,x,-6.0,-16.9
CN(C)C(=O)c1ccc(-c2ccc([C@H]3[C@@H](C#N)N(C(=O)C4CCOCC4)[C@H]3CO)cc2)cc1,3.3,x,-25.0,1.7,-23.0,6.9
COc1ccc(NC(=O)N(C)C[C@H]2Oc3c(NC(=O)CCCCCC(=O)Nc4ccccc4N)cccc3C(=O)N([C@H](C)CO)C[C@@H]2C)cc1,7.1,x,x,2.5,0.3,7.7
Cc1c(C(=O)Nc2nonc2-c2ccc(F)cc2)oc2ccc(F)cc12,-6.4,-6.1,4.4,0.4,3.4,-2.7
C[C@H]1CN([C@@H](C)CO)C(=O)Cc2cc(NC(=O)C3CC3)ccc2O[C@@H]1CN(C)C(=O)Nc1cccc2ccccc12,3.4,x,0.0,-4.2,2.9,12.4
O=C(Cc1ccccn1)N1CC2(C1)[C@H](c1ccccc1)[C@@H](CO)N2C(=O)c1ccncc1,13.2,x,x,-3.0,-347.6,45.5*
Cc1ccc2c(c1)C=CC(C#N)N2C(=O)Oc1ccccc1 (stereo unspecified),13.8,x,x,1.5,-14.9,2.9
Cc1ccc(C)c(NC(=O)C(OC(=O)c2cc[n+]([O-])cc2)c2ccccc2)c1 (stereo unspecified),26.5,-3.1,3.4,-3.3,-8.3,5.4
Oc1cc(Nc2cccnc2)cc2cccnc12,-16.1,-5.2,1.8,39.5*,-25.7,-1.0
COc1cc2c(cc1OC)C(c1ccccc1)=NCC2,16.9,-0.5,-1.3,0.3,-5.7,-1.7
CC(C)NC(=O)N(C)C[C@@H]1Oc2ccc(NS(=O)(=O)c3ccc(Cl)cc3)cc2CC(=O)N([C@@H](C)CO)C[C@@H]1C,5.6,x,7.2,36.2*,-4.4,u
COC(=O)C[C@@H]1CC[C@@H]2[C@@H](COc3ccc(NC(=O)NCc4ccccc4)cc3C(=O)N2C)O1,-2.4,x,1.5,x,x,-3.2
O=C(CSc1cccc2cccnc12)N/N=C/c1ccncc1,6.5,-6.2,x,-1.1,-21.8,-3.1
SMILES,INS-1E GSIS act,dFosB activator,RAD54 branch,MLL AF4-AF9 inh,RAD52 inh,DENV2 CPE rescue
O=C(O)CCNc1ccc(NCCC(=O)O)c2c1C(=O)c1ccccc1C2=O,-6.5,-25.8,x,31.9*,-111.3,-2.8
CCOc1cc(OCC)cc(C(=O)N2CCC[C@H]2C(=O)N2CCC[C@H]2C(=O)NCc2ccc(F)cc2F)c1,-22.5,x,x,-2.4,-15.9,7.6
CN(C)C(=O)[C@@H]1[C@@H](CO)[C@@H]2Cn3c(ccc(C4=CCCC4)c3=O)[C@H]1N2CC1CC1,14.6,x,1.2,-2.1,-19.5,3.8
CN(C)Cc1ccccc1Sc1cccc2ccccc12,6.3,-1.1,x,-3.5,5.4,14.6
COCCCn1c(=N)c(C(N)=S)cc2c(=O)n3cccc(C)c3nc21,26.2,-6.7,29.6,11.2,34.3,6.3
COCC(=O)N1[C@H](CO)[C@H](c2ccccc2)C12CN(C(=O)Nc1ccccc1F)C2,10.9,x,x,-3.7,4.2,35.7*
O=C(Nc1ccccc1)N[C@H]1CC[C@H](CCNS(=O)(=O)c2cccc(F)c2)O[C@H]1CO,-19.4,x,0.1,-1.9,-4.5,1.4
Nc1ccccc1-c1nnn(CC(=O)Nc2ccc3c(c2)OCCO3)n1,3.4,6.0,2.4,0.2,-9.4,-3.4
O=C(N[C@H]1CC[C@@H](CC(=O)N2CCOCC2)O[C@@H]1CO)c1ccc2c(c1)OCO2,-2.6,x,5.7,-1.7,-1.0,8.8
Nc1cc2c(cc1Cl)-c1ccccc1C2,x,6.1,-4.6,50.2*,3.0,0.4
CN(CCCC(=O)O)c1ccc(N=Nc2ccc([N+](=O)[O-])cc2)cc1,-3.4,-4.4,x,38.3*,-3.0,-3.4
Nc1nc(NCCCN2CCOCC2)nc(Nc2cccc(Cl)c2)c1[N+](=O)[O-],25.5,63.3*,x,3.0,-10.4,-3.8
Cc1ccc(S(=O)(=O)N2CCC(NC(=O)C3CCCCC3)CC2)cc1,0.1,-1.6,-8.9,-0.7,-5.4,1.1
O=C(CSc1nnc(-c2ccncc2)o1)Nc1cc(F)ccc1F,13.0,-3.1,7.5,0.4,-13.8,44.0*
COC(=O)/C(=N/Nc1ccccc1)N1CCCc2ccccc21,9.1,-6.6,0.3,36.9*,-2.3,x
